Drawing on PubChem BioAssay (EPA / NIEHS), this text covers AC50 and outcome for three compounds.

Activity calls are given as the source filed them. How the source made its calls: active means hit-call score of the fitted dose curve at least 0.9, where 1 is the maximum; inactive means score below 0.9.

Holding throughout (conditions): mRNA level, 48 h; actives raise or lower the signal
Read-out in test [1]: Bcl-2 (BAX) gene, BAX (gene 581)
In words: LTEA_HepaRG_BAX: Life Technologies and Expression Analysis (LTEA) Assay for Bcl-2 (BAX) gene using HepaRG (AID 2283470). The essentials:
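Gene expression measured by Fluidigm qRT-PCR with three housekeeping genes for normalisation. HepaRG cells, plated 48 h beforehand, treated 48 h at up to 100 uM (8-point, half-log) in 0.5% DMSO. Bidirectional fitting versus DMSO.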

Read-out in test [2]: adenosine kinase (ADK) gene, ADK (gene 132)
In words: LTEA_HepaRG_ADK: Life Technologies and Expression Analysis (LTEA) Assay for adenosine kinase (ADK) gene using HepaRG (AID 2283471). The essentials: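 HepaRG (human liver), 48 h chemical exposure, 8-pt half-log series, top 100 uM, 0.5% DMSO vehicle. Readout: ADK mRNA by qRT-PCR vs housekeeping genes; bidirectional curve fit relative to DMSO baseline.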

Read-out in test [3]: Alpha-fetoprotein (AFP) gene, AFP (gene 174)
In words: LTEA_HepaRG_AFP: Life Technologies and Expression Analysis (LTEA) Assay for Alpha-fetoprotein (AFP) gene using HepaRG (AID 2283472). The essentials:
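AFP transcript measured by TaqMan qRT-PCR with three housekeeping genes for normalization, after 48 h chemical treatment of HepaRG cells (top 100 uM, half-log steps, 0.5% DMSO). Gain or loss fitted against vehicle.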

Read-out in a further test: BCL2L11 (gene 10018)
In words: LTEA_HepaRG_BCL2L11: Life Technologies and Expression Analysis (LTEA) Assay for Bcl-2 (BCL2L11) gene using HepaRG (AID 2283473). The essentials:
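Read-out is BCL2L11 transcript level by qRT-PCR, normalized to three housekeeping genes and fitted bidirectionally against 0.5% DMSO vehicle. HepaRG cells received chemicals for 48 h in serum-free induction medium, 100 uM down in half-log dilutions.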

Read-out in test [4]: Apolipoprotein A-V (APOA5) gene, APOA5 (gene 116519)
In words: LTEA_HepaRG_APOA5: Life Technologies and Expression Analysis (LTEA) Assay for Apolipoprotein A-V (APOA5) gene using HepaRG (AID 2283474). The essentials: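 Readout is APOA5 transcript level by qRT-PCR on Fluidigm dynamic arrays, normalized to three housekeeping genes. HepaRG cultures received chemicals for 48 h at up to 100 uM (half-log steps, 0.5% DMSO), with gain or loss scored relative to DMSO.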

Read-out in test [5]: Apoptosis regulator Bcl-2 (Homo sapiens) (UniProt P10415)
In words: LTEA_HepaRG_BCL2: Life Technologies and Expression Analysis (LTEA) Assay for Bcl-2 gene using HepaRG (AID 2283475). The essentials: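 qRT-PCR of BCL2 transcript, normalized to three housekeeping genes (ACTB, GAPDH, POLR2A), after 48 h chemical exposure of HepaRG cells; concentrations top 100 uM with half-log dilutions, 0.5% DMSO vehicle, duplicates; changes up or down fitted relative to vehicle.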

Read-out in test [6]: Bcl-2 (BID) gene, BID (gene 637)
In words: LTEA_HepaRG_BID: Life Technologies and Expression Analysis (LTEA) Assay for Bcl-2 (BID) gene using HepaRG (AID 2283476). The essentials: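 Duplicate 48 h treatments of HepaRG cells in serum-free induction medium spanned 100 uM downward in half-log steps, 0.5% DMSO. Transcript change quantified by qRT-PCR against three housekeeping genes, fitted up or down versus DMSO.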

Read-out in the next test: Caspase-3 (Homo sapiens) (UniProt P42574)
In words: LTEA_HepaRG_CASP3: Life Technologies and Expression Analysis (LTEA) Assay for cysteine-aspartic acid protease (CASP3) using HepaRG (AID 2283477). The essentials: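 Read-out is CASP3 mRNA level by TaqMan qRT-PCR in human HepaRG cells after 48 h chemical exposure. Eight half-log concentrations topping at 100 uM were tested in 0.5% DMSO; gain or loss was fitted relative to DMSO.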

Read-out in test [7]: Cytochrome P450 (CYP24A1), CYP24A1 (gene 1591)
In words: LTEA_HepaRG_CYP24A1: Life Technologies and Expression Analysis (LTEA) Assay for Cytochrome P450 (CYP24A1) using HepaRG (AID 2283478). The essentials:
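HepaRG, 48 h chemical exposure, 8-pt half-log CRC from 100 uM, 0.5% DMSO vehicle, duplicates. Endpoint: CYP24A1 mRNA by Fluidigm TaqMan qRT-PCR, normalized ACTB/GAPDH/POLR2A; gain/loss fit vs DMSO.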

Read-out in test [8]: Cytochrome P450 (CYP1A2), CYP1A2 (gene 1544)
In words: LTEA_HepaRG_CYP1A2: Life Technologies and Expression Analysis (LTEA) Assay for Cytochrome P450 (CYP1A2) using HepaRG (AID 2283479). The essentials:
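CYP1A2 transcript induction or loss, quantified by Fluidigm qRT-PCR against three housekeeping genes, was fitted bidirectionally against 0.5% DMSO controls. Human HepaRG cells received eight half-log concentrations from 100 uM over 48 h.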

Read-out in test [9]: cysteine-aspartic acid protease (CASP8), CASP8 (gene 841)
In words: LTEA_HepaRG_CASP8: Life Technologies and Expression Analysis (LTEA) Assay for cysteine-aspartic acid protease (CASP8) using HepaRG (AID 2283480). The essentials:
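Concentration-response in duplicate up to 100 uM (half-log steps, 0.5% DMSO) on differentiated HepaRG cultures for 48 h. Expression change of CASP8 mRNA is determined by TaqMan qRT-PCR with housekeeping-gene normalization.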

Read-out in test [10]: Cytochrome P450 (CYP2B6), CYP2B6 (gene 1555)
In words: LTEA_HepaRG_CYP2B6: Life Technologies and Expression Analysis (LTEA) Assay for Cytochrome P450 (CYP2B6) using HepaRG (AID 2283481). The essentials:
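HepaRG cells plated 48 h, switched to serum-free induction medium, then dosed 48 h (8 points, half-log from 100 uM, 0.5% DMSO). RNA isolated; CYP2B6 expression measured by qRT-PCR; gain or loss fitted relative to DMSO.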

Read-out in test [11]: Cytochrome P450 2C19 (Homo sapiens) (UniProt P33261)
In words: LTEA_HepaRG_CYP2C19: Life Technologies and Expression Analysis (LTEA) Assay for CYP2C19 using HepaRG (AID 2283482). The essentials: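 Transcript levels of CYP2C19 were quantified by qRT-PCR after HepaRG cells were treated for 48 hours with test chemicals up to 100 uM (eight half-log concentrations, 0.5% DMSO vehicle). Gain or loss of signal was fitted relative to DMSO.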

Read-out in the next test: CYP2C8 (gene 1558)
In words: LTEA_HepaRG_CYP2C8: Life Technologies and Expression Analysis (LTEA) Assay for CYP2C8 using HepaRG (AID 2283483). The essentials:
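This is a transcriptional endpoint in HepaRG cultures: 48 h exposure, highest concentration 100 uM. CYP2C8 mRNA is quantified by TaqMan qRT-PCR.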

Read-out in another test: CYP2C9 (gene 1559)
In words: LTEA_HepaRG_CYP2C9: Life Technologies and Expression Analysis (LTEA) Assay for CYP2C9 using HepaRG (AID 2283484). The essentials:
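Eight-point concentration-response (highest 100 uM, half-log dilutions) in HepaRG cells for 48 h; CYP2C9 expression by qRT-PCR normalized to ACTB, GAPDH, POLR2A. Bidirectional fit, DMSO baseline.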

Read-out in the next test: CYP2E1 (gene 1571)
In words: LTEA_HepaRG_CYP2E1: Life Technologies and Expression Analysis (LTEA) Assay for CYP2E1 using HepaRG (AID 2283485). The essentials:
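CYP2E1 transcript measured by Fluidigm qRT-PCR against three housekeeping genes in human HepaRG cells treated 48 h (top 100 uM, half-log steps, 0.5% DMSO vehicle). Gain or loss fitted relative to DMSO baseline.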

Read-out in a further test: CYP4A11 (gene 1579)
In words: LTEA_HepaRG_CYP4A11: Life Technologies and Expression Analysis (LTEA) Assay for CYP4A11 using HepaRG (AID 2283486). The essentials:
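HepaRG, 48 h chem exposure, 8 conc (100 uM top, half-log), 0.5% DMSO vehicle; qRT-PCR readout, housekeeping-gene normalized; bidirectional curve fit vs DMSO baseline.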

Read-out in test [12]: Cytochrome P450 3A4 (Homo sapiens) (UniProt P08684)
In words: LTEA_HepaRG_CYP3A4: Life Technologies and Expression Analysis (LTEA) Assay for CYP3A4 using HepaRG (AID 2283487). The essentials:
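CYP3A4 transcript measured by TaqMan qRT-PCR and normalized to three housekeeping genes after 48 h chemical exposure of human HepaRG cells. Top concentration 100 uM, half-log steps, 0.5% DMSO vehicle; gain or loss fitted against DMSO baseline.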

Read-out in test [13]: DNA damage-inducible transcript 3 (DDIT3), DDIT3 (gene 1649)
In words: LTEA_HepaRG_DDIT3: Life Technologies and Expression Analysis (LTEA) Assay for DNA damage-inducible transcript 3 (DDIT3) using HepaRG (AID 2283488). The essentials: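 DDIT3 transcript was quantified by qRT-PCR with ACTB/GAPDH/POLR2A normalization after 48 h chemical treatment of differentiated HepaRG cells in 0.5% DMSO. Dosing was eight-point, half-log, top 100 uM, duplicate wells. Curves fitted bidirectionally versus DMSO.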

Read-out in test [14]: Pro-epidermal growth factor (Homo sapiens) (UniProt P01133)
In words: LTEA_HepaRG_EGF: Life Technologies and Expression Analysis (LTEA) Assay for Epidermal growth factor (EGF) using HepaRG (AID 2283489). The essentials:
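HepaRG, 48 h dosing, 100 uM top, half-log x8, 0.5% DMSO. Readout: TaqMan qRT-PCR (Fluidigm array), housekeeping-normalized. Gain or loss of signal fit vs DMSO.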

Chain of Apoptosis regulator Bcl-2 (Homo sapiens) (P10415 whole entry, looked up): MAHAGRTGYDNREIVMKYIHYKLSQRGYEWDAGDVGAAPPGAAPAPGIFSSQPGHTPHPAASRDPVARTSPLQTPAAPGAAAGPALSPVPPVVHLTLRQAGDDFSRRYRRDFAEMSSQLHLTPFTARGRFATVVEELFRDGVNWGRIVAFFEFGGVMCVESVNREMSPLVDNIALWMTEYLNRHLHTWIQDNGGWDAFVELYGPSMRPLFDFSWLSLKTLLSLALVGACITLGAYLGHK
Chain of Cytochrome P450 2C19 (Homo sapiens) (P33261 whole entry, looked up): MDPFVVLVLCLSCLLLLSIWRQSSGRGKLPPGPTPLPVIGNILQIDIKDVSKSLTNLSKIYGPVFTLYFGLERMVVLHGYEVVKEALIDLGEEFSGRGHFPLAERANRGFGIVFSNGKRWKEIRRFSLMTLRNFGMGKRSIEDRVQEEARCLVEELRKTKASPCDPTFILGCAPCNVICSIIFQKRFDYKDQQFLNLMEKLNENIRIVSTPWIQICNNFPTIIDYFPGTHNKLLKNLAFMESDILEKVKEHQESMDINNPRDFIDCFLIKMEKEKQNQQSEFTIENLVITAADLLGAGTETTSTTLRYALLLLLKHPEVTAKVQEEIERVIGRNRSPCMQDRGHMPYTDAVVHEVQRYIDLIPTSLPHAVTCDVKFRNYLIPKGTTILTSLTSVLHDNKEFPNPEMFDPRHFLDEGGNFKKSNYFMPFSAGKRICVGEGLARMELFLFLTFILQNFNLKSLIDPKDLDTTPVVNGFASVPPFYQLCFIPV
Chain of Caspase-3 (Homo sapiens) (P42574 whole entry, looked up): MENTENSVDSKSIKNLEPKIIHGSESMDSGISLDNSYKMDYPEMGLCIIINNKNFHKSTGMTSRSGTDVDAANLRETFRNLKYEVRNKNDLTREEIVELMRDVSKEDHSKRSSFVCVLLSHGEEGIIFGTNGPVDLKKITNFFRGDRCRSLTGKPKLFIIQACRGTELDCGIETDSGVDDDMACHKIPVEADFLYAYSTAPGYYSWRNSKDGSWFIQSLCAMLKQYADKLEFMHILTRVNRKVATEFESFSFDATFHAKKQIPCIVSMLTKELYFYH
Chain of Cytochrome P450 3A4 (Homo sapiens) (P08684 whole entry, looked up): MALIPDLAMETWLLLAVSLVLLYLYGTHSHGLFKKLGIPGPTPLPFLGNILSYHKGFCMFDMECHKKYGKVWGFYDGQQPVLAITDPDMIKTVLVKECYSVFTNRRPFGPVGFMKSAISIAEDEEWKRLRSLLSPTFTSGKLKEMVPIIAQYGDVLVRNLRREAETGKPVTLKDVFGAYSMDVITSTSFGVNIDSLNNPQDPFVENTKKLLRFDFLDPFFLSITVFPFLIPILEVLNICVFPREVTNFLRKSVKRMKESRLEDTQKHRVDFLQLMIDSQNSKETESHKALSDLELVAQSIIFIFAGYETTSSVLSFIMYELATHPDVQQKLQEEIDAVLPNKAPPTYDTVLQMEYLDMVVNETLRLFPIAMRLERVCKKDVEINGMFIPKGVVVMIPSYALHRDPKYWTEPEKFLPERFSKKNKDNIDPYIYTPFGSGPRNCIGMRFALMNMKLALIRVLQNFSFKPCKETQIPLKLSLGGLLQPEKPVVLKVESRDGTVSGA

What is called AC50 is the concentration giving half of the maximal activity seen. On to `O=C(O)Cc1cc(I)c(Oc2ccc(O)c(I)c2)c(I)c1`, for which the AC50 is 87.2 µM (active) in test [1]; 74.7 µM (active) in test [3]; 84.9 µM (active) in [4]; 84 µM (active) in [5]; 2.37 µM (active) in test [8]; 93.8 µM (active) in test [10]. Besides, the AC50 in test [11] was 93.1 µM (active); with CYP2C9 (gene 1559), 79.5 µM (active); in the test with CYP2E1 (gene 1571), 70.6 µM (active); with CYP4A11 (gene 1579) it was 74 µM (active); in test [12], 41.6 µM (active); in test [13] it was 78.9 µM (active). Also, the result (in test [2]; in the test with BCL2L11 (gene 10018); in test [6]; in the test with Caspase-3 (Homo sapiens); in test [7]; in test [9]) was inactive. In addition, the compound was classed as inactive (with CYP2C8 (gene 1558); in [14]).
In the case of `Clc1ccccc1C(c1ccccc1)(c1ccccc1)n1ccnc1`, the AC50 is 12.3 µM (active) in test [1]; 93 µM (active) in [2]; 20.1 µM (active) in test [3]; 20.8 µM (active) in test [4]; 23 µM (active) in test [5]; 7.26 µM (active) in [8]. Besides, the AC50 in test [10] is 26 µM (active); in test [11], 27.4 µM (active); in the test with CYP2C8 (gene 1558), 23.9 µM (active); with CYP2C9 (gene 1559) it was 93.4 µM (active); with CYP2E1 (gene 1571) it was 11.3 µM (active); in the test with CYP4A11 (gene 1579), 15.8 µM (active). Further, the figures for the AC50 in test [13] and in test [14] were 86.5 µM (active) and 15.8 µM (active), respectively. For the same compound, the outcome (in test [6]; with Caspase-3 (Homo sapiens); in [7]; in [9]) was inactive.
Regarding `Cc1cccc2ccccc12`, the compound was classed as inactive (in [1]; in test [2]; in [3]; with BCL2L11 (gene 10018); in [4]; in [5]). Moreover, the compound was called inactive (in [6]; in the test with Caspase-3 (Homo sapiens); in test [8]; in [9]; in test [10]; in test [11]). Moreover, the compound was called inactive (with CYP2C8 (gene 1558); with CYP2C9 (gene 1559); in the test with CYP2E1 (gene 1571); in the test with CYP4A11 (gene 1579); in [13]; in test [14]).
